# From ChEMBL document CHEMBL3988442, “University of Dundee, Small-Polar-MMV Screening Library” (2021)
# Legend:
# [1] = target: T1, Aspartate--tRNA(Asp/Asn) ligase (Mycobacterium tuberculosis (strain ATCC 25618 / H37Rv)) (UniProt P9WFW3); assay: Assay for Asp RNA synthetase-1 from Mycobacterium tuberculosis; format: functional; design: scale not given: direction of the effect not stated beside the values; conditions: 30 µM; also: in the data most compounds retested in dose-response had high values
# T1 sequence (whole entry): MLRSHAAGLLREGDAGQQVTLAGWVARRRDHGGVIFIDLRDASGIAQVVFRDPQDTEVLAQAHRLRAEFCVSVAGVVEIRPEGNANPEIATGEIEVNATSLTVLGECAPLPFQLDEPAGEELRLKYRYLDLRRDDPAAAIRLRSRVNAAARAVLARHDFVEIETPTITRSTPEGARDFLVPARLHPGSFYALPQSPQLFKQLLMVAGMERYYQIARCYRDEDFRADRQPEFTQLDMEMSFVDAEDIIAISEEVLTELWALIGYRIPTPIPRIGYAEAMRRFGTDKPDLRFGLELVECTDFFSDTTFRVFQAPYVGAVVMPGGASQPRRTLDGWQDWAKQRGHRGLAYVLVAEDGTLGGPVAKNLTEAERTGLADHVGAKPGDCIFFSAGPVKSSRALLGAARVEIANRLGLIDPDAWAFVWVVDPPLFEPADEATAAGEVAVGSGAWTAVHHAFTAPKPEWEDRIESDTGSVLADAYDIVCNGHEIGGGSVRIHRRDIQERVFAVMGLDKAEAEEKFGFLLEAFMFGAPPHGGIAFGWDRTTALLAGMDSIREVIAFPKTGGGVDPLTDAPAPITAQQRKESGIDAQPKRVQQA
# [2] = target: Shiga toxin 2 (Escherichia coli O157:H7) (UniProt P09385+P09386); assay: E. coli 0.157:H7 Shiga Toxin SOP - stx2 screening assay; format: functional; design: scale not given: direction of the effect not stated beside the values; conditions: 30 µM
Compound,Percent Effect [1] [%],Percent Effect [2] [%]
COc1ccc(C2CCCCCN2S(=O)(=O)N(C)C)cc1 (stereo not given),-8.89,-9.69
Cc1noc(C)c1CC(=O)OCC(=O)N1CCc2sccc2C1,6.42,-7.79
Nc1cc(CCCNC(=O)NC2CC2)nn1-c1ccccc1,-4.03,-2.96
CC(C)c1cc(N2CCN(c3ccc(O)cc3)CC2)n2nccc2n1,-1.38,15
CCOc1nnc(CN(C)C2CCCN(c3cccnn3)C2)s1 (stereo not given),3.86,-25.9
Cn1cc(CN2CCCN(C(=O)c3cc[nH]n3)CC2)cn1,-4.23,-19.9
O=C(c1cscn1)N1C[C@H]2CCCC(OCc3cccnc3)[C@H]2C1 (stereo not given in full),6.49,-13.5
CC(=O)N(Cc1ncc(C(C)C)o1)C1CCN(CCn2cccn2)C1 (stereo not given),-1.37,3.59
Cc1cccc(S(=O)(=O)NCC(C)N2CCN(C)CC2)c1Cl (stereo not given),1.52,-12.1
Cc1cnn(CC2CCCCN2Cc2cc(C)on2)c1 (stereo not given),-5.5,-7.45
CC(C)n1[nH]c(=O)c2c1NC(=O)CC2c1cccc(OC(F)F)c1 (stereo not given),0.474,-12.1
CCN(CC1CCCO1)C(=O)Nc1cc(OC)c(OC)cc1C (stereo not given),-2.8,-9.12
Cc1ccc2oc(CNC(C)c3nnc4n3CCCC4)cc2c1 (stereo not given),-1.73,-34.3
O=C1OCCN1CCOc1nc(-c2ccccc2Cl)no1,-7.33,-14.8
C=Cc1ccc(C(=O)N2CCCC(Nc3ccc(OC)cc3)C2)cc1 (stereo not given),1.04,-6.01
CC(C)c1nc2c(n1C)CCN(Cc1nc(-c3cccs3)no1)C2,-1.02,-0.957
Cc1cc(C)n(C2CCCN(C(=O)COCC(F)(F)F)C2)n1 (stereo not given),-4.61,-2.74
CC(C(=O)NCCOc1cccc(Cl)c1)n1cncn1 (stereo not given),4.65,-10.9
CC(C)C(C(=O)N1CCN(c2ccncc2)CC1)n1cncn1 (stereo not given),7.82,-47.8
Cc1cnn(C2CCCN(C(=O)c3ccnc(N(C)C)c3)C2)c1 (stereo not given),-5.57,-16.8
CCc1nc2n(n1)CC(NCC(=O)Nc1nccs1)CC2 (stereo not given),-2.71,2.48
Cc1n[nH]c(C)c1C1COCCN1C(=O)c1cc(Cl)c[nH]1 (stereo not given),2.63,-24.9
Cc1cccc(CN2C[C@@H]3CN(C(=O)c4ccsc4)C[C@@H]3C2=O)c1,2.59,-27.2
Cc1ccc(NC(=O)C(C)N2CCCN(c3nccs3)CC2)c(C)c1 (stereo not given),-4.7,-49.5
O=C(C1CCC1)N1CCN(C(=O)c2cnccn2)[C@H]2CS(=O)(=O)C[C@H]21,-2.93,-12.2

Compound,Percent Effect [1] [%],Percent Effect [2] [%]
CCn1cc2c(n1)CN(Cc1nccs1)CC2COCC1CC1 (stereo not given),5.78,-5.95
CN(C)c1ccc(CC(=O)N[C@@H]2CCNC[C@H]2O)cc1,3.77,1.28
CS(=O)(=O)NCCCN1CCCC1c1ccccc1 (stereo not given),2.4,10
CCN(Cc1nc2c(cnn2C)c(=O)[nH]1)c1cccc(Cl)c1,0.461,19.9
CCN1C(=O)CCCC12CCCN(C(=O)c1conc1C)C2 (stereo not given),-4.46,1.9
CN1CCN(C2CCN(CCOc3ccc(F)cc3)CC2)C1=O,-2.61,-5.38
Cc1nc(CCC(=O)NC2CCC2)cc(C2CCNCC2)n1,1.96,-6.49
COc1ccc(OCCCNC(=O)NCc2csc(C)n2)cc1,-1.75,-17
CCN1C[C@H]2CCN(C(=O)NC3CCCC3)CC[C@H]2S1(=O)=O,-0.232,-57.6
CCN(Cc1ccc2c(c1)OCO2)C(=O)c1ccc(C)[nH]c1=O,0.522,-16
CC(C)c1nccn1C1CCCN(C(=O)c2cnc[nH]2)C1 (stereo not given),-0.983,-3.33
CCc1n[nH]c(C2CN(C(=O)CCc3cccs3)CCO2)n1 (stereo not given),-2.02,-49.5
O=C(Nc1cccc(N2CCCC2)c1)C1CCCN1c1nccs1 (stereo not given),1.21,-4.67
Cc1ncccc1O[C@H]1CCN(C(=O)Cc2cccs2)CC[C@@H]1O,-2.28,-7.15
Cc1ccccc1OCCC(=O)N1CCCC(n2cncn2)C1 (stereo not given),-3.32,2.85
Nc1nccc(-c2c[nH]nc2C2CCCCC2)n1,6.92,-26.9
Cc1ccc(-c2nnc(CN3CCc4cnc(C)nc4C3)o2)cc1,2.13,-61
CC(=O)N1CCN(c2cc(C3CN(C)CCO3)nc(C)n2)CC1 (stereo not given),0.67,-24.3
CCc1nnsc1C(=O)NC1CCN(c2ccccn2)CC1,-5.57,-24.7
COc1c(CNCc2cnn(C)c2)c(C(C)C)nn1C,-1.63,6.94
CC(c1ccco1)N(C)Cc1nc2c(cnn2C)c(=O)[nH]1 (stereo not given),-2.56,-9.3
CCc1nccn1C1CCCN(C(=O)c2csc(NC(C)=O)n2)C1 (stereo not given),-1.64,-11.1
Cc1nc(C)c(C(=O)N2CCC(Nc3cccnc3)CC2)s1,16.8,-45.8
NC(=O)C(CNC(=O)COCC(F)(F)F)Cc1ccc(F)cc1 (stereo not given),0.689,4.66
COCCN1C[C@@H]2CN(Cc3ccsc3)CCC[C@]2(C(=O)O)C1,2.26,-14.2
